Cycloheximide cs: counter-screen hit for Shiga toxin inhibitors, cycloheximide; cell reporter, cycloheximide protein synthesis inhibition counterscreen; max response, %; hit rate 12% among 300,000; AID 2314; in the data active = max response mostly above about 13%, no sharp cut-off; inactive = mostly below about 14%; also: read at 38.3 µM for the half of the compounds with a filed dose; 0% is about no effect
Shiga toxin inh: blocks Shiga toxin action in Vero cells; hit rate 9.2% among 290,000; AID 2315; inhibition, % at 38.7 µM; Vero cells, Shiga toxin protein synthesis inhibition reporter; in the data active = inhibition mostly above about 28%, no sharp cut-off; inactive = mostly below about 43%; also: 0% is about no effect
Marburg entry inh: inhibitors of Marburg virus binding or cell entry. Marburg virus pseudotyped entry inhibition, cell reporter. hit rate 1.8% among 300,000. Potency, µM (series often up to 37.8 µM), without a hit: top-dose activity change, negative = inhibition, actives largely listed as inhibitors. AID 540276; calls by dose curve; tested in HEK293 cells; also: potency is read from the fitted curve at half-maximal effect; % is scaled to controls: 0 for no effect and ±100 for the full control effect
LASV entry inh: inhibitors of Lassa virus binding or cell entry. Lassa virus pseudotype entry inhibition, cell reporter. Potency, µM (highest dose often 37.9 µM), for the others: at the top dose activity change, negative = inhibition, most hits filed as inhibitors. hit rate 1.2% among 300,000. AID 540256; calls by dose curve; tested in HEK293 cells; also: potency is read from the fitted curve at half-maximal effect; % is scaled to controls: 0 for no effect and ±100 for the full control effect; nearly all actives have a fitted effect of over 50% in size
* hit, by the source's call; ? = inconclusive; . = not tested or not shown; + = active, no number; ! = a repeat was not active; [ ] = remark or other dose. Only some compounds are listed: those with a hit (about 12% of all), similar ones and a draw of the others.

SMILES	Cycloheximide cs	Shiga toxin inh	Marburg entry inh	LASV entry inh
CCN(CC)C(=O)COc1cc(C)c(Cl)c(C)c1	-2	-4	-13%	0%
CCCCNC(=O)NS(=O)(=O)c1ccc(N)cc1	5	-8	.	.
C=CCOC(=O)[C@H](C#N)c1nc2ccccc2nc1N1CCC(C(=O)OCC)CC1	.	.	-4%	.
COc1ccc(-c2nc3ccccc3o2)cc1OC	36*	36*	.	.
CC/C(=N\NC(=O)c1nnn(-c2nonc2N)c1-c1cccc(OC)c1)c1ccc(C)cc1	-2	14	.	.
O=C(NCc1ccc2c(c1)OCO2)C(=O)Nc1ccccc1	22*	90*	18%	6%
O=C(Nc1ccc(Cl)cc1)OCc1cc(-c2ccccc2Cl)on1	-2	5	-5%	-13%
CCc1cc(C(=O)COc2ccccc2F)c(O)cc1O	28*	16	-25%	-1%
O=S(=O)(Nc1ccc(N2CCCCC2)cc1)c1ccccc1F	16*	36	17%	-4%
COc1ccccc1N1CCN(Cc2ccc(OC)c(OC)c2OC)CC1	-2	-7	?	-11%
CCOC(=O)Cn1c(=O)n(-c2ccccc2OC)c2nc(-c3ccccc3C)nc(C(N)=O)c21	.	.	.	-14%[46.1 µM]
O=c1[nH]c(=S)n(-c2ccc(Br)cc2)c(O)c1C=Nc1ccc(N2CCOCC2)cc1	16*	0	-5%	0%
O=C1[C@@H]2[C@H]3[C@H](O)[C@H](O)CC(=NOC[C@@H](O)COCc4ccco4)[C@H]3CC[C@H]2C(=O)N1c1ccc(F)cc1F	.	.	14%[14.2 µM]	.
CCn1nc(C)cc1C(=O)Sc1cccc(Br)c1	-3	-4	8%[46.1 µM]	-26%
O=C(O)CN1C(=O)C(=O)N(Cc2ccc(Cl)cc2Cl)C1=O	1	-4	9%	-3%
CCc1c(C)c2cc3c(c(C)c2oc1=O)OCN(CCc1ccccc1F)C3	.	.	13%[46.1 µM]	?
COc1cc(/C=N/NC(=O)c2cccs2)ccc1O	52*	97*	.	.
Cc1ccc(NC(=O)CSc2nc(N)c3c4c(sc3n2)CSC(C)(C)C4)cc1	2	6	?	21µM*
C/C(=N\NC(=O)CC#N)c1cc2ccccc2oc1=O	16*	29*	23%	2%
Cc1cc(N/N=C/c2ccccc2)nc(N2CCOCC2)n1	19*	55	1.6µM*	6%
Fc1ccc([C@@H]2CCNC[C@H]2COc2ccc3c(c2)OCO3)cc1	-4	-9	16µM*	?
COc1cccc(COc2cc(-n3cnc4ccccc43)sc2C(N)=O)c1	.	.	.	5µM*
CC(C)C1(C)C(=O)N=C2C3=C(CCCC3)C(=O)N21 (centres undefined)	.	.	17%[46.1 µM]	.
CC(=O)Nc1ccc(NC(=O)c2ccc(Cn3cc(Cl)cn3)cc2)cc1	-1	-9	.	.
Cc1ccc(-c2cc(C(=O)Nc3ccc4c(c3)OCCO4)c3ccccc3n2)cc1	55*	125*	?	-3%
SMILES	Cycloheximide cs	Shiga toxin inh	Marburg entry inh	LASV entry inh
COc1ccc(OC)c(C(C(=O)NC2CCCCC2)N(Cc2ccco2)C(=O)c2ccccn2)c1 (centres undefined)	-1	-4	-2%	-26%
O=S(=O)(Oc1ccccc1N1CCCCC1)c1ccccc1	7	9	?	-3%[46.1 µM]
COc1ccc2nc(C)cc(Sc3nc4ccccc4s3)c2c1	5	3	?	16µM*
O=C(Nc1cccc(F)c1)NC1CCCCC1	32*	96*	?	-15%
O=C(N/N=C/c1cccc2ccccc12)c1ccccc1Cl	13*	49	6%[46.1 µM]	?
Cc1nc2ccc(C(C(F)(F)F)(C(F)(F)F)C(F)(F)F)cc2[nH]1	-3	-10	-19%	16µM*
CCc1ccccc1NC(=O)Nc1ccc(F)cc1	14*	31	-24%[46.1 µM]	?
Cc1ccccc1-n1nnnc1Sc1nnnn1-c1ccccc1	-4	-20	?	?
CC(=O)N1CCSc2ccc(S(=O)(=O)NCCc3ccc(C)cc3)cc21	3	-5	?	7.9µM*
O=C(NCCOc1ccccc1)C1CCCCC1	29*	72*	18%[46.1 µM]	2%[46.1 µM]
Cc1ccc(CC2(OCCN(C)C)CCC(C(C)(C)C)CC2)cc1 (centres undefined)	.	.	10µM*	?
CCN(CC)c1ccc(CNc2nc3ccccc3n2CCN2CCCCC2)cc1	2	28	?	?
Cc1ccc(C)c(N2CCN(C(=O)C(C)n3nc(C)c4sc5ccccc5c4c3=O)CC2)c1 (centres undefined)	.	.	1%[46.1 µM]	0%[46.1 µM]
COCC(C)NC(=O)c1ccc2c(c1)S(=O)(=O)c1ccccc1C2=O (centres undefined)	9	-13	.	.
COc1cccc(OC)c1C(=O)Nc1ccc2c3c(cccc13)CC2	1	-9	-25%	?
CCCCn1c(NS(=O)(=O)c2ccc(C)cc2)c(S(=O)(=O)c2ccccc2)c2nc3ccccc3nc21	-5	-5	-2%	5%
Cc1cc(C(=O)N/N=C/c2ccc3c(c2)OCO3)c(C)n1-c1ccc(F)cc1	27*	62*	-13%[46.1 µM]	6%
c1ccc(-c2nnc3sc(-c4csc5c4CCCC5)nn23)cc1	13*	-35	?	?
C=CCOc1c(Cl)cc(CNCCCN2CCOCC2)cc1OC	-2	-9	10µM*	13%[46.1 µM]
CN(C(=O)c1cc2c(=O)n3ccccc3nc2n1C)C1CCCCC1	62*	105*	?	?
CSc1ncc(C(=O)Nc2ccc(Br)cn2)c(C)n1	23*	56*	.	.
O=C(N/N=C/c1ccccc1OCc1ccccc1)c1cccs1	42*	+	0%	6%
Cc1ccc(/C=N/Nc2nnc(Cl)c3ccccc23)cc1	46*	46*	10µM*	?
COc1ccc(C(=O)c2sc(Nc3ccccc3)nc2C)cc1	7	8	?	-10%
Nc1ccc2nn(-c3cc([N+](=O)[O-])ccc3O)nc2c1	7	-3	.	.
SMILES	Cycloheximide cs	Shiga toxin inh	Marburg entry inh	LASV entry inh
C/C(=N\Nc1nccnc1Cl)c1ccc(O)cc1	26*	29*	.	.
Cc1ccc(-n2ncc3c(NCCO)ncnc32)cc1Cl	.	.	.	12%[46.1 µM]
Clc1ccc(-c2cc(COc3ccccc3)on2)cc1	38*	105*	7%[46.1 µM]	-7%[46.1 µM]
CN(c1ccccc1)S(=O)(=O)c1cccc(NC(=O)CC(C)(C)C)c1	1	12	?	?
Cc1cccc(Nc2cc(=O)n(C)c(=O)[nH]2)c1	-1	-6	-30%[46.1 µM]	-4%[46.1 µM]
O=C(O)c1cc(-c2ccc(Cl)s2)nc2ccccc12	14	54*	11µM*	?
